Results on 19 compounds are retold here after PubChem BioAssay (EPA / NIEHS).

Results filed as inconclusive are left out. The source made the active and inactive calls. How the source made its calls: active means hit-call score of the fitted dose curve at least 0.9, where 1 is the maximum; inconclusive means response in the unintended direction; inactive means score below 0.9.

The nature of the first test: ATG_M_19_TRANS: Attagene TRANS-FACTORIAL HepG2 Assay for M19 Transcription Factor (Internal Marker) (AID 2282974). Conditions: HepG2 Attagene TRANS-FACTORIAL M19 internal marker reporter. The procedure, abridged: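 HepG2 transiently transfected with GAL4-UAS multiplex reporter constructs, exposed 24 h; reporter RNA quantified by RT-PCR, 6-FAM labeling, HpaI digestion and capillary electrophoresis; internal background marker fitted upward versus DMSO.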
Consider `CCCCCCCC(=O)OCC`, for which the call was inactive.
`CC(C)(CO)COC(=O)C(C)(C)CO`: the result was inactive.
As for `CC(C)(C)C1CCC(=O)CC1`, the outcome was inactive.
Same read-out and setting: under `CCN(CC)c1cccc(C)c1` stands “inactive”; under `Fc1ccc(Br)cc1`, “inactive”; under `COC(OC)(C(=O)c1ccccc1)c1ccccc1`, “inactive”.
Still for that read-out and setting: the result for `CCc1cccc(C)c1N` reads “inactive”.
Still for that read-out and setting: the result for `CCCCOCCOCCOC(C)=O` reads “inactive”.
In the case of `CCCCC(CC)COS(=O)(=O)O` (configuration not stated), the compound was classed as inactive.
With `CCC[Si](OC)(OC)OC`, the compound was called inactive.
Regarding `CCCCCCCCCCCCCCCCCCOS(=O)(=O)O`, the compound was classed as inactive.
The same measure, in the same setting: under `OCCCc1ccccc1` stands “inactive”; under `C=C(C)C1CC=C(C)C(OC(C)=O)C1` (configuration not stated), “inactive”.
As for `CC(C)(O)Cc1ccccc1`, the result was inactive.
Regarding `CCOC(=O)/C=C\C(=O)OCC`, the compound was classed as inactive.
Same read-out and setting: under `CCOC(=O)C1=NN(c2ccc(Cl)cc2Cl)C(C)(C(=O)OCC)C1` (configuration not stated) stands “inactive”.

A further test in a line: ATG_GAL4_TRANS: Attagene TRANS-FACTORIAL HepG2 Assay for GAL4 (Internal Marker) (AID 2282976). Conditions: HepG2 Attagene TRANS GAL4 internal marker reporter. The procedure, abridged: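 First, HepG2 cells were transfected with reporter units under GAL4-UAS control. Next, they were treated with chemical for 24 h. Finally, RNA was reverse-transcribed, PCR-amplified, FAM-labelled and resolved by capillary electrophoresis, with induction scored against DMSO.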
On to `CCCCCCCC(=O)OCC`, for which the result was inactive.
`COC(=O)CC(C)CCC=C(C)C` (configuration not stated): the compound was classed as inactive.
On the same count and under the same terms, under `CC(C)(CO)COC(=O)C(C)(C)CO` stands “inactive”.
Same read-out and setting: the result for `CC(C)(C)C1CCC(=O)CC1` reads “inactive”; that for `CCN(CC)c1cccc(C)c1`, “inactive”.
Same read-out and setting: the result for `COC(OC)(C(=O)c1ccccc1)c1ccccc1` reads “inactive”; that for `CCCCOCCOCCOC(C)=O`, “inactive”.
As to `CCCCC(CC)COS(=O)(=O)O` (configuration not stated), the call was inactive.
Regarding `Cc1ccc(S(=O)(=O)N=C=O)cc1`, the compound was called inactive.
Still for that read-out and setting: the result for `CCOC(=O)C1=NN(c2ccc(Cl)cc2Cl)C(C)(C(=O)OCC)C1` (configuration not stated) reads “inactive”; that for `C=C(C)C(=O)OCCOC(=O)C(=C)C`, “inactive”.
